PubChem BioAssay (Tox21)
Records with an inconclusive call do not appear. Activity calls are given as the source filed them. Unless noted, calls follow the shape of the dose curve; as a rule, active = well fitted curve in the direction sought with a large enough effect in the repeat runs; inconclusive = weak or mixed curves; inactive = no such curve, though single readings can be large; an effect the other way counts as inactive or inconclusive.

What was measured:
[1] = qHTS assay to identify small molecule agonists of the sonic hedgehog signaling (Shh) pathway (AID 1259368; calls by dose curve; also: series mostly up to about 92 µM; nearly all actives have a fitted effect of over 15% in size)
How it was run: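 NIH/3T3-derived 3T3Gli1-Luc cells carrying a stably integrated Gli1 response element–firefly luciferase reporter were plated, left 4 hr at 37 C, then given compounds in DMSO for 24 hr. Luminescence was read 30 min after adding luciferase reagent.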

[2] = qHTS assay to identify small molecule antagonists of the sonic hedgehog signaling (Shh) pathway (AID 1259369; calls by dose curve; also: nearly all actives have a fitted effect of over 45% in size)
How it was run: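 NIH/3T3-derived 3T3Gli1-Luc cells with stably integrated Gli1-Luc reporter were preincubated 4hr at 37 C, then given compounds in DMSO plus Shh conditioned medium and incubated 24hr. Firefly luciferase luminescence read after 30min reagent at room temperature.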

[3] = molecular target: Estrogen receptor beta (Homo sapiens) (UniProt Q92731); assay: qHTS assay to identify small molecule agonists of the estrogen receptor beta (ER-beta) signaling pathway (AID 1259377; active = well fitted activation curve with a large enough effect in the signal ratio in the repeat runs, not every such curve was filed as active; the % refers to the signal ratio)
How it was run: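 Reporter cells (HEK293T, ER-beta-UAS-bla) receive compounds or DMSO after a 6 hr pre-incubation. They then incubate 16 hr at 37C/5% CO2, and fluorescence from LiveBLAzer B/G substrate is measured after 2 hours at room temperature.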

[4] = molecular target: Estrogen receptor beta (Homo sapiens) (UniProt Q92731); assay: qHTS assay to identify small molecule antagonists of the estrogen receptor beta (ER-beta) signaling pathway (AID 1259378; active = well fitted inhibition curve with a large enough effect in the signal ratio in the repeat runs, not every such curve was filed as active; the % refers to the signal ratio)
How it was run: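 Antagonist mode: compounds added to beta-lactamase reporter HEK293T ER-beta-UAS cells stimulated with E2 (1nM final), 16 hr at 37C. LiveBLAzer B/G FRET substrate, 2 hours room temperature, fluorescence read-out.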

[5] = qHTS assay to identify small molecule agonists of the androgen receptor (AR) signaling pathway in the presence of an antagonist - cell viability counter screen (AID 1259379); also: series mostly up to about 92 µM; nearly all actives have a fitted effect of over 25% in size
How it was run: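 MDA-kb2 human breast carcinoma cells (stable MMTV-luciferase, AR/GR responsive) were seeded 3,000 cells/well, pre-incubated 5 hr at 37C without CO2, then given 3.0uM nilutamide and compounds at 15 concentrations for 16 hr. Viability was read by CellTiter-Fluor fluorescence.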

[6] = qHTS assay to identify small molecule agonists of the estrogen receptor beta (ER-beta) signaling pathway - cell viability counter screen (AID 1259380); also: nearly all actives have a fitted effect of over 30% in size
How it was run: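 ER-beta-UAS-bla HEK293T cells in medium with 2% charcoal-stripped FBS were preincubated 6 hr at 37C, dosed with compound in DMSO for 16 hr, then after the bla read, CellTiter-Glo was added for 30 min at room temperature; luminescence recorded.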

[7] = molecular target: Androgen receptor (Homo sapiens) (UniProt P10275); assay: qHTS assay to identify small molecule agonists of the androgen receptor (AR) signaling pathway in the presence of an antagonist (AID 1259381; calls by dose curve; also: nearly all actives have a fitted effect of over 15% in size)
How it was run: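 MDA-kb2 human breast carcinoma cells carrying an MMTV-luciferase reporter (AR- and GR-responsive) were treated with compounds at 15 concentrations plus 3.0uM final nilutamide for 16hr at 37C without CO2; luminescence was read after ONE-Glo addition.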

[8] = qHTS assay to identify small molecule antagonists of the estrogen receptor beta (ER-beta) signaling pathway - cell viability counter screen (AID 1259382);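 also: HEK293T cells carrying ER-beta-UAS-bla reporter stimulated with estradiol; series mostly up to about 92 µM; nearly all actives have a fitted effect of over 55% in size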
How it was run: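 ER-beta-UAS-bla HEK293T cells (2,000/well, 2% charcoal-stripped FBS) were pre-incubated 6 hr at 37C, then given compound plus 1nM final 17-beta-estradiol for 16 hr. Viability was read in the same wells by CellTiter-Glo luminescence after 30 min at room temperature.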

[9] = qHTS assay to identify small molecule agonists or antagonists of the thyroid stimulating hormone receptor (TSHR) signaling pathway - wild type cell line counter screen (AID 1259384; calls by dose curve)
How it was run: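 Counter screen in untransfected Hek293: compounds (15-point titration, triplicate) plus phosphodiesterase inhibitor Ro20-1724 added after 18 h plating; 30 min RT. Intracellular cAMP via competitive d2/cryptate immunoassay, 1 h incubation.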

[10] = molecular target: Thyrotropin receptor (Homo sapiens) (UniProt P16473); assay: qHTS assay to identify small molecule antagonists of the thyroid stimulating hormone receptor (TSHR) signaling pathway (AID 1259385; calls by dose curve; also: nearly all actives have a fitted effect of over 20% in size)
How it was run: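 Antagonist mode: compound-treated TSHR-expressing HEK293 cells were stimulated with 1.5 ng/mL TSH (final) in presence of Ro20-1724 for 30 min at RT. HTRF cAMP detection after 1 h; each compound tested at 15 concentrations, triplicate.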

[11] = qHTS assay to identify small molecule agonists of the estrogen receptor alpha (ER-alpha) signaling pathway in the presence of an antagonist - cell viability counter screen (AID 1259386);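 also: series mostly up to about 92 µM; cells exposed to compounds for 22 h at 37 °C before the viability read; nearly all actives have a fitted effect of over 30% in size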
How it was run: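 VM7Luc4E2 cells (endogenous full-length ER-alpha, 4×ERE-luciferase) were held 5 days in phenol red-free medium with 10% charcoal-stripped FBS, plated, then given 10.0nM ICI-182,780 and compounds at 15 concentrations for 22hr at 37C; viability read by CellTiter-Fluor fluorescence.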

[12] = molecular target: Progesterone receptor (Homo sapiens) (UniProt P06401); assay: qHTS assay to identify small molecule agonists of the progesterone receptor (PR) signaling pathway (AID 1346784; calls by dose curve; also: nearly all actives have a fitted effect of over 30% in size)
How it was run: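 Reporter assay, GripTite PR-UAS-bla HEK 293T cells: 16 hr exposure to DMSO-dissolved compounds at 37C, 5% CO2, in steroid-depleted (2% charcoal-stripped FBS) medium; beta-lactamase measured by FRET fluorescence.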

[13] = qHTS assay to identify small molecule antagonists of the progesterone receptor (PR) signaling pathway - cell viability counter screen (AID 1346798); also: series mostly up to about 92 µM; nearly all actives have a fitted effect of over 50% in size
How it was run: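 In the same plates used for the beta-lactamase readout, cell viability of compound- and R5020-treated PR-UAS-bla HEK293T cells (16 hr, 37C) was assessed by CellTiter-Glo luminescence.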

[14] = qHTS assay to identify small molecule antagonists of the TGF-beta/Smad signaling pathway - cell viability counter screen (AID 1346824); also: nearly all actives have a fitted effect of over 50% in size; also: potency is read from the fitted curve at half-maximal effect
How it was run: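 Cytotoxicity counter-screen run in the same wells as the beta-lactamase Smad reporter read: CellTiter-Glo luminescence after 30 min at room temperature. HEK 293T SBE-bla cells had 5 hr compound exposure at 37 C with TGF-beta1 (0.25 ng/mL stock).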

[15] = qHTS assay to identify small molecule agonists of the TGF-beta/Smad signaling pathway - cell viability counter screen (AID 1346829); also: top concentration of the series differs between compounds; nearly all actives have a fitted effect of over 45% in size
How it was run: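 In parallel with the Smad reporter read, viability of HEK 293T cells stably carrying SBE-bla is quantified by ATP luminescence following 5 hr compound treatment.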

[16] = qHTS assay to identify small molecule agonists of the TGF-beta/Smad signaling pathway (AID 1346859; active = well fitted activation curve with a large enough effect in the signal ratio in the repeat runs, not every such curve was filed as active; the % refers to the signal ratio; also: series mostly up to about 77 µM)
How it was run: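 Screening used HEK 293T SBE-bla cells at 4,000/well. Test agents: 5 hr, 37 C. Detection: FRET substrate, 2 hr RT, then excitation 405 nm with emissions at 460 and 530 nm.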

[17] = molecular target: Thyrotropin-releasing hormone receptor (Homo sapiens) (UniProt P34981); assay: qHTS assay to identify small molecule antagonists of the thyrotropin-releasing hormone receptor (TRHR) signaling pathway (AID 1346877; active = well fitted inhibition curve with a large enough effect in the repeat runs, not every such curve was filed as active; also: series mostly up to about 51 µM)
How it was run: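 TRHR-expressing HEK293 cells were seeded, cultured 18 h at 37 °C, then loaded with calcium dye for 2 h. Compounds were pre-incubated 5 min at room temperature before 1 nM TRH (final) was added, and kinetic fluorescence was recorded for 3 min.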

[18] = molecular target: Estrogen receptor (Homo sapiens) (UniProt P03372); assay: qHTS assay to identify small molecule agonists of the estrogen receptor alpha (ER-alpha) signaling pathway in the presence of an antagonist (AID 1259383; calls by dose curve; also: top concentration of the series differs between compounds; nearly all actives have a fitted effect of over 15% in size)
How it was run: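 VM7Luc4E2 cells (endogenous full-length ER-alpha, 4×ERE-luciferase) were precultured 5 days in phenol red-free medium with 10% charcoal-stripped FBS, given 10.0nM ICI-182,780 (final), then treated with compounds at 15 concentrations for 22hr at 37C; luminescence read with ONE-Glo.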

[19] = molecular target: Progesterone receptor (Homo sapiens) (UniProt P06401); assay: qHTS assay to identify small molecule antagonists of the progesterone receptor (PR) signaling pathway (AID 1346795; active = well fitted inhibition curve with a large enough effect in the signal ratio in the repeat runs, not every such curve was filed as active; the % refers to the signal ratio)
How it was run: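 Stimulus R5020 at 1 nM final; cells HEK293T PR-UAS-bla; medium with 2% charcoal-stripped FBS; compound exposure 16 hr at 37C, 5% CO2; detection by FRET beta-lactamase substrate, 2 hr, room temperature.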

[20] = qHTS assay to identify small molecule agonists of the progesterone receptor (PR) signaling pathway - cell viability counter screen (AID 1346799; calls by dose curve; also: nearly all actives have a fitted effect of over 45% in size)
How it was run: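 Multiplexed viability read: CellTiter-Glo luminescence, 30 min RT, following LiveBLAzer FRET measurement on PR-UAS-bla HEK293T cells exposed to compounds 16 hr.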

Measured: Potency

Chain of Estrogen receptor beta (Homo sapiens) (Q92731 whole entry, looked up): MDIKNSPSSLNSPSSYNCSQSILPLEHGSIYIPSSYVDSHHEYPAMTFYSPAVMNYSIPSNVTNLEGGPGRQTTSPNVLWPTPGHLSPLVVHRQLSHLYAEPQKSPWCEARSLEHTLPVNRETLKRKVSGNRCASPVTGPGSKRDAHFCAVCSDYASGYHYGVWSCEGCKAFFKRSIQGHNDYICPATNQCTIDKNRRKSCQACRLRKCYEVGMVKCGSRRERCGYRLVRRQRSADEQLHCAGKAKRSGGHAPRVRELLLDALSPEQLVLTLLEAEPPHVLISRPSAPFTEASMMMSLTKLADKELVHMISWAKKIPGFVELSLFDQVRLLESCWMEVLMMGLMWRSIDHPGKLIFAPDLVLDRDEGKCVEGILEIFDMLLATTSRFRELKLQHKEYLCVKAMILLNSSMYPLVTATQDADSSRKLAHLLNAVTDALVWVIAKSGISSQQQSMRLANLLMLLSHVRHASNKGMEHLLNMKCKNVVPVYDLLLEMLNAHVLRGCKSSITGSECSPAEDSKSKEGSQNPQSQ
Chain of Thyrotropin receptor (Homo sapiens) (P16473 whole entry, looked up): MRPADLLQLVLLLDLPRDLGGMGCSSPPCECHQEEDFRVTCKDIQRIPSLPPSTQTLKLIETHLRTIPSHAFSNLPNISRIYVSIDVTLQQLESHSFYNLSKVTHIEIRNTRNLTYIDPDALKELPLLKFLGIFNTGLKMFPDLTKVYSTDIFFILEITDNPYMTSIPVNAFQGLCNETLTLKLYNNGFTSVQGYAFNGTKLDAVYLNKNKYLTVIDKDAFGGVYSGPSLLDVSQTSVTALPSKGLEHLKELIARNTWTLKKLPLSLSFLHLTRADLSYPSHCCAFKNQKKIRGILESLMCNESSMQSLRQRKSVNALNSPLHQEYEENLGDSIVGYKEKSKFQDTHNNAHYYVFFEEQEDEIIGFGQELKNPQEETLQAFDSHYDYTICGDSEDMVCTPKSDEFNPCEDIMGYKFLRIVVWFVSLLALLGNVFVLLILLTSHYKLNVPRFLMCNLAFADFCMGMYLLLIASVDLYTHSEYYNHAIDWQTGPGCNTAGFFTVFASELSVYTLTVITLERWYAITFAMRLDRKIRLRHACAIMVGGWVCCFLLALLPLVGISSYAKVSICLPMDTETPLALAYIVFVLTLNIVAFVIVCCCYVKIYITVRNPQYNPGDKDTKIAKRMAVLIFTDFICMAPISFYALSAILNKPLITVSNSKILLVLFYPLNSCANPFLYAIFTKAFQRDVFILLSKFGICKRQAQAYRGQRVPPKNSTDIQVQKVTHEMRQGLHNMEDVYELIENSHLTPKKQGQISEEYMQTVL
Chain of Androgen receptor (Homo sapiens) (P10275 whole entry, looked up): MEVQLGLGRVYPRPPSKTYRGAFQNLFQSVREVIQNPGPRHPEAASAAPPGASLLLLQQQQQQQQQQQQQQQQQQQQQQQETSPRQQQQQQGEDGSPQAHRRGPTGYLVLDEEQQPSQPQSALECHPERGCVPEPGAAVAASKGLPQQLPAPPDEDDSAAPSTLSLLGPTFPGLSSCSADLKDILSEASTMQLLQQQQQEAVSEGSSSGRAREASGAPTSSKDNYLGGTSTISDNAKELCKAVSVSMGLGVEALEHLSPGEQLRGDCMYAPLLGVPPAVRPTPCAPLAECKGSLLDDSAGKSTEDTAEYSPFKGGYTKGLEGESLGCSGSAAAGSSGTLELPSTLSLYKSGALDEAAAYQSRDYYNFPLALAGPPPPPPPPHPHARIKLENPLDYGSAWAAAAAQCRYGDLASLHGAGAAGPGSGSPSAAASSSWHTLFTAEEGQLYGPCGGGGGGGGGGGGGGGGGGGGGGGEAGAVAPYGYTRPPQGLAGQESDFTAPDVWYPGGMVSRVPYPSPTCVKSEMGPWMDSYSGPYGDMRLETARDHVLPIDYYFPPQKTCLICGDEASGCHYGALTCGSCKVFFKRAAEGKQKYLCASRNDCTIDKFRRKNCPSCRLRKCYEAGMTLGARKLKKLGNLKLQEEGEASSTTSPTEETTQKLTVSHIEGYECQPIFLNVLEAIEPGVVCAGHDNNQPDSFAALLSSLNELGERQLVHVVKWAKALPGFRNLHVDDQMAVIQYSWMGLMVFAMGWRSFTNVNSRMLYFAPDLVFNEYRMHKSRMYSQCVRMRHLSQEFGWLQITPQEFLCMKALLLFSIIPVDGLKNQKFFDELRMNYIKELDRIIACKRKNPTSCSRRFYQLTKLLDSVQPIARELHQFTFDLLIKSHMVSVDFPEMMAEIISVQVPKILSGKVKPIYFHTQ
Chain of Progesterone receptor (Homo sapiens) (P06401 whole entry, looked up): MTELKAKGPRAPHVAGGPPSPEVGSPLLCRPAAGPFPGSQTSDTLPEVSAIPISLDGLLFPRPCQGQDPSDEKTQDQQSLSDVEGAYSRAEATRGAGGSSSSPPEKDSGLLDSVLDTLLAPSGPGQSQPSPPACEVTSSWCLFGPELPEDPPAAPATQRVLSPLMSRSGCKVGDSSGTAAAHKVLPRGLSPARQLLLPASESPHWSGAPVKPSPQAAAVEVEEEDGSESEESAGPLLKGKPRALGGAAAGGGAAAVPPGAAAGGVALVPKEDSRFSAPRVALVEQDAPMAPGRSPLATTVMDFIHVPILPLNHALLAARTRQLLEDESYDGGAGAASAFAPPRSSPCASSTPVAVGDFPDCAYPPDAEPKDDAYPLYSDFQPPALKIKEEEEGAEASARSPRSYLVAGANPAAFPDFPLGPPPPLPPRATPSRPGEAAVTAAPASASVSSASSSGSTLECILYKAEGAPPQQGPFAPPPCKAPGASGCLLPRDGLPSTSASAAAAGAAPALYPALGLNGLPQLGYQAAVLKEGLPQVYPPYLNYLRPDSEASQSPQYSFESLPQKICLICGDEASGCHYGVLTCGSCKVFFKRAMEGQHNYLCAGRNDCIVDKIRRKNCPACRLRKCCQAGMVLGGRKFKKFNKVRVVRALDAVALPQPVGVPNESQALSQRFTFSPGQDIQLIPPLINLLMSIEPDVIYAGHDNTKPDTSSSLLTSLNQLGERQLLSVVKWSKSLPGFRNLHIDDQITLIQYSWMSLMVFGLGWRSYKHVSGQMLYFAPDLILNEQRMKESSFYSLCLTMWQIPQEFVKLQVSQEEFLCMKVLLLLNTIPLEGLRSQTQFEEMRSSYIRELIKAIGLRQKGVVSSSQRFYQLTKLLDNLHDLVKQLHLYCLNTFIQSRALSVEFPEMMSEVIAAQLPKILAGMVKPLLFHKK
Chain of Thyrotropin-releasing hormone receptor (Homo sapiens) (P34981 whole entry, looked up): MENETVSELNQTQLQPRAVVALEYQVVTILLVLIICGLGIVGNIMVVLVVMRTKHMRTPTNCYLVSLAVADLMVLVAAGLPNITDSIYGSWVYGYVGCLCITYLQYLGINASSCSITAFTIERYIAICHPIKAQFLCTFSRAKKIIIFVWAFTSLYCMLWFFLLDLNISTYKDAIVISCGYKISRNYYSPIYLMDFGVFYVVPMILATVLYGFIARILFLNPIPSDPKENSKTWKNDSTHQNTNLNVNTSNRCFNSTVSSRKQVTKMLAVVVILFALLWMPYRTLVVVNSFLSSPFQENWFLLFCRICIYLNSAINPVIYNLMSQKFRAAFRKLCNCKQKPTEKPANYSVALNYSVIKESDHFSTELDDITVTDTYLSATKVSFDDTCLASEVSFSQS
Chain of Estrogen receptor (Homo sapiens) (P03372 whole entry, looked up): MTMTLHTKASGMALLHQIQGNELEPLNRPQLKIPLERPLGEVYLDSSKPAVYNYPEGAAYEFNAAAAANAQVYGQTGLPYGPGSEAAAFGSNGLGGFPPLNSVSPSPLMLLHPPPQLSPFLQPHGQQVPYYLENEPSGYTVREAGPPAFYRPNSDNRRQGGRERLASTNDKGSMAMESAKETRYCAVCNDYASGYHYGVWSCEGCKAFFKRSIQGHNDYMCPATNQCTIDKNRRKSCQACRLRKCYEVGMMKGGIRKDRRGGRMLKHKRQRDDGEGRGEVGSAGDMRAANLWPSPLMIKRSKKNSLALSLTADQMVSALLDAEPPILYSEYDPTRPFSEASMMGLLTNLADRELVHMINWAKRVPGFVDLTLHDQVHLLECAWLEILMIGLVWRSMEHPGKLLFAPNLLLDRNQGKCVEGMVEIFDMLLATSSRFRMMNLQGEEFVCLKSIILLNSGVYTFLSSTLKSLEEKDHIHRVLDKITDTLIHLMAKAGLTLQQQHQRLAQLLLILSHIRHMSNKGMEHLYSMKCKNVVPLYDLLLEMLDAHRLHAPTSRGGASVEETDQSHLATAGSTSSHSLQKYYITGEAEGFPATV

COC(=O)[C@@H](N)Cc1ccc(O)c(O)c1
not listed: [18] | [19] | [20]
inactive: all other assays above

CC1=CC(C)C(C=O)CC1 (stereo not given)
active: [14] 4.9 µM
not listed: [7] | [15]
inactive: all other assays above

Cc1ccc(C#N)cc1
not listed: [7] | [19]
inactive: all other assays above

CCN1CCC[C@H]1CNC(=O)c1c(O)c(Cl)cc(Cl)c1OC
not listed: [7]
inactive: all other assays above

C=C1CC[C@H]2C[C@@H]1C2(C)C
not listed: [7] | [19]
inactive: all other assays above

Cc1ccc(Cl)cc1Cl
not listed: [7]
inactive: all other assays above

Cc1cnc(NS(=O)(=O)c2ccc(N)cc2)nc1
not listed: [20]
inactive: all other assays above

COc1cc(C(=O)N2CCCCCCC2)cc(OC)c1OC
not listed: [7] | [19] | [20]
inactive: all other assays above

O=[N+]([O-])c1ccc(F)cc1F
not listed: [7] | [9] | [10] | [17]
inactive: all other assays above

ClC(Cl)(Br)Br
not listed: [11] | [17]
inactive: all other assays above

N=C(N)c1ccc(OCCCOc2ccc(C(=N)N)cc2)cc1
not listed: [7] | [17] | [20]
inactive: all other assays above

CCCCC(CC)COC(=O)c1ccccc1O (stereo not given)
not listed: [7] | [10] | [15] | [20]
inactive: all other assays above

CCCCCCCCCCCCCCCCC
not listed: [7]
inactive: all other assays above

Cc1c(NC(C)C)c(=O)n(-c2ccccc2)n1C
not listed: [7] | [19]
inactive: all other assays above

CCC(C)C1CCCCC1=O (stereo not given)
not listed: [7] | [11] | [12] | [19]
inactive: all other assays above
